Active and inactive are the calls of the source. Unless noted, how the calls were made is not given here.
Legend:
[1] = system: XIP peptide (Xip251-270) binding; experiment: XIP fragment 251-270 binding compounds – biochemical, small-molecule microarray, fluorescence 635/667 nm, 0.1 µg/mL protein, primary screen (AID 1182); conditions: fluorescent protein binding, 635 nm, higher = more signal, called active from +8 up or from −8 down
[2] = system: XIP peptide (Xip251-270); experiment: compounds binding XIP fragment 251-270 – biochemical, small-molecule microarray, fluorescence 635/667 nm, 0.5 µg/mL protein, primary screen (AID 1183); conditions: fluorescence 635 nm, higher = more signal
[3] = blood-stage malaria parasite viability loss – strain 3D7, DAPI fluorescence, 100 nL, primary screen (AID 1184);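 further: parasites grown inside human red blood cells in medium with human serum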; conditions: P. falciparum 3D7 growth, 3 d, higher = more signal
[4] = biological target: Homeobox protein Hox-A13 (Mus musculus) (UniProt Q62424); experiment: disruptors of Hoxa13 oligonucleotide interaction – biochemical, fluorescence polarization, labeled oligonucleotide, primary screen (AID 1185); conditions: Hoxa13:DNA binding, 15 min, higher = more signal, called active from +8 up or from −8 down
Homeobox protein Hox-A13 (Mus musculus), sequence (Q62424 whole entry, looked up): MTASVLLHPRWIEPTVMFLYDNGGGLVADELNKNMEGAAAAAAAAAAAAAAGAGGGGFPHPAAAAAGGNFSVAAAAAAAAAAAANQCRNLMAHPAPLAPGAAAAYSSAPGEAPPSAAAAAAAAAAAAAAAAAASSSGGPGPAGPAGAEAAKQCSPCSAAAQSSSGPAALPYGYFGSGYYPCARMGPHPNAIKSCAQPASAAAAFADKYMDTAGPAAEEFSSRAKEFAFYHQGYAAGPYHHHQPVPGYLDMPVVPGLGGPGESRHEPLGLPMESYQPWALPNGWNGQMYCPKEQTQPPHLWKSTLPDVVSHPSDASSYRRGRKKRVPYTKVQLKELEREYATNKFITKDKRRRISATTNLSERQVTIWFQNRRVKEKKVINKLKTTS

[5] = blockers of DNA damage checkpoint Chk1 activation – imaging, HeLa, hydroxyurea, phospho-Chk1 antibody, percent positive cells, primary screen (AID 1186); conditions: hydroxyurea-induced phospho-Chk1 immunofluorescence imaging, higher = more signal
[6] = blockers of DNA damage checkpoint Chk1 activation – imaging, HeLa, hydroxyurea, phospho-Chk1 nuclear intensity, primary screen (AID 1187); conditions: hydroxyurea-induced phospho-Chk1 immunofluorescence imaging, higher = more signal

Row | Compound | composite z-score [1] | composite z-score [2] | z-score [3] | z-score [4] | z-score [5] | z-score [6]
1 | COc1ccc([Si](C)(C)[C@H]2[C@H](CCO)O[C@@]3(C(=O)N(Cc4cccc(N5CCCCC5=O)c4)c4ccccc43)[C@@H]2C)cc1 | 1.41 (inactive) | 0.589 | -2.7 | -5.06 (inactive) | -1.36 (inactive) | -0.572 (inactive)
2 | COC(=O)[C@@]1(Cc2ccc(OC)cc2)[C@H]2c3cc(C(=O)N(C)C)n(Cc4ccccc4)c3C[C@H]2CN1C(=O)c1ccccc1 | 0.0961 (inactive) | -0.248 | -0.921 | -0.853 (inactive) | -0.342 (inactive) | -0.687 (inactive)
3 | C=CCN1C(=O)[C@@]2(O[C@@H](CCO)[C@H]([Si](C)(C)c3ccc(OC)cc3)[C@H]2C)c2cc(N3C(=O)c4ccccc4Oc4ccccc43)ccc21 | 0.227 (inactive) | 0.536 | -2.52 | -4.25 (inactive) | -0.948 (inactive) | -0.004 (inactive)
4 | O=C1C[C@]2(c3ccc([N+](=O)[O-])cc3)C(=O)N(Cc3ccccc3)c3cc(CO)ccc3[C@H]2N1CC12CC3CC(CC(C3)C1)C2 | 0.0547 (inactive) | -1.46 | -0.734 | -1.07 (inactive) | 0.0585 (inactive) | -0.785 (inactive)
5 | O=C1NC(=O)C2C1C=CC(C(O)c1ccc3c(c1)OCO3)N2Nc1ccccn1 (stereo not given) | 0.307 (inactive) | 0.247 | 0.453 | -1.69 (inactive) | 0.095 (inactive) | 0.14 (inactive)
6 | COCCOC(=O)N1C(=O)[C@@]2(c3cc(C#CCC(C(=O)OC)C(=O)OC)ccc31)[C@H](c1ccc(OCCO)cc1)N1[C@H](c3ccccc3)[C@H](c3ccccc3)OC(=O)[C@H]1[C@@H]2C(=O)N1CCN(c2ncccn2)CC1 | 1.42 (inactive) | 0.824 | -2.25 | 2.08 (inactive) | -0.163 (inactive) | -0.0755 (inactive)
7 | CCOC(=O)C[C@H]1[C@H](OC(=O)c2ccc(-c3ccccc3)cc2)[C@@H](NC(=O)c2ccc3ccccc3n2)c2cc(OCCCO)ccc2N1C(=O)c1ccccc1 | -0.0549 (inactive) | 0.266 | -1.1 | -2.05 (inactive) | 0.188 (inactive) | 0.16 (inactive)
8 | COC(=O)[C@@]1(Cc2ccc(F)cc2)[C@H]2c3cc(C(=O)N4CCCC4)n(CCF)c3C[C@H]2CN1C(=O)c1ccccc1 | 2.43 (inactive) | -0.352 | -0.815 | -4.62 (inactive) | -0.323 (inactive) | -0.593 (inactive)
9 | CCCC=C(CCC)[C@@H](NP(=O)(c1ccccc1)c1ccccc1)c1ccc(C(F)(F)F)cc1 | -0.185 (inactive) | 0.258 | -0.591 | -1.19 (inactive) | 0.272 (inactive) | -0.0984 (inactive)
10 | Cc1ccc(S[C@]2(C(=O)O)CC(=O)N(Cc3ccccc3Cl)[C@@H]2c2ccc(CO)cc2)cc1 | 0.084 (inactive) | -0.0477 | -1.34 | -2.09 (inactive) | -0.181 (inactive) | -0.207 (inactive)
11 | NC(=O)NCC#Cc1ccc2c(c1)[C@]1(C(=O)N2)[C@H](c2ccc(O)cc2)N2[C@H](c3ccccc3)[C@H](c3ccccc3)OC(=O)[C@H]2[C@@H]1C(=O)Nc1nc2ccccc2s1 | 0.541 (inactive) | 0.453 | 0.364 | 0.608 (inactive) | -0.275 (inactive) | 0.0338 (inactive)
12 | CCC[C@@H]1C[C@@]1(CCC)[C@@H](NP(=O)(c1ccccc1)c1ccccc1)c1ccc(Cl)cc1 | 0.337 (inactive) | -0.53 | -0.908 | -1.08 (inactive) | 0.946 (inactive) | 0.551 (inactive)
13 | COc1ccc(NC(=O)O[C@H]2[C@H](OC(=O)Nc3ccc4c(c3)OCO4)[C@@H](OC(=O)Nc3ccc4c(c3)OCO4)[C@@H](OC)O[C@@H]2CO)cc1 | 1.61 (inactive) | 0.877 | -2.04 | -6.9 (inactive) | -0.0538 (inactive) | 0.419 (inactive)
14 | COC(=O)[C@@]1(Cc2ccc(OC)cc2)[C@H]2c3cc(C(=O)N(C)C)n(CCc4c[nH]c5ccc(O)cc45)c3C[C@H]2CN1C(=O)c1ccccc1 | 0.545 (inactive) | 0.657 | -1.73 | -1.44 (inactive) | 0.453 (inactive) | -0.541 (inactive)
15 | [N-]=[N+]=Nc1ccccc1[C@@H]1OC(c2ccc(OCCCO)cc2)=N[C@]1(CCS(=O)(=O)c1ccccc1)C(=O)NCCN1CCOCC1 | 0.691 (inactive) | 0.433 | -2.67 | -3.85 (inactive) | 0.147 (inactive) | 0.222 (inactive)

Reference: PubChem BioAssay
